# Assay outcomes from PubChem BioAssay.
# In the library only some 2.3% were active in any assay of this set; here they are far more common.
# M1 PAM parental: M1 PAM counterscreen hit in parental CHO-K1 cells. ATP EC20, Fluo-8 calcium fluorescence; 0% at ATP EC20, 100% at ATP max. activation, % at 3 µM. 0.02% of 360,000 active;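 active means activation above the run cutoff, the mean activation of all test compounds plus 3 SD, cut at about 40% in these data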;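 further: peak over basal fluorescence ratio in a 140 s read after ATP addition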
# CHRM1 antagonist: blocks human M1 muscarinic receptor; inhibition, % at 3 µM; 1.3% of 360,000 active; CHO-K1 hM1, Fluo-8 calcium fluorescence, ACh EC80 antagonist; P11229;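 active means percent inhibition above its own plate's cutoff, namely the mean of that plate's compound wells plus 3 SD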;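 further: peak over basal fluorescence ratio during 140 s after agonist addition; 0% = ACh EC80 plus DMSO and 100% = DMSO alone without agonist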
# Target sequence (P11229 whole entry, looked up): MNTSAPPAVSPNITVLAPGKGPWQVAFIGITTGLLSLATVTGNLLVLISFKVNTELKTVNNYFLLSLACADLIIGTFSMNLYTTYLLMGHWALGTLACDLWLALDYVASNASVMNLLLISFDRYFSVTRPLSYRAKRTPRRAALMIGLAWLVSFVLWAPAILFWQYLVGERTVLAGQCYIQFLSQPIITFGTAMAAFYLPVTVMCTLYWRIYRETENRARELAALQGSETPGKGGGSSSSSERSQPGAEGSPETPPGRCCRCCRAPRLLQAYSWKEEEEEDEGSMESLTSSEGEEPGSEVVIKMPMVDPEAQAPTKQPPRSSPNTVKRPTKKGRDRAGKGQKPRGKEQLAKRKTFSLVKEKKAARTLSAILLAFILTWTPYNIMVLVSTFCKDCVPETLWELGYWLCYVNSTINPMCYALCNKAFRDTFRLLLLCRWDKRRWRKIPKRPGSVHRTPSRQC
# M1 PAM: human CHRM1 positive allosteric modulation. P11229. CHO-K1 hM1, Fluo-8 calcium fluorescence, ACh EC20; 0% = ACh EC20, 100% = maximal ACh. activation, % at 3 µM. 0.088% of 360,000 active. AID 588819; in the data active means activation above about 19%, passing the limit was not always enough
# CHO-K1 Ca antag: M1 antagonist counterscreen hit in parental CHO-K1 cells | inhibition, % at 3 µM | ATP-induced calcium, Fluo-8 fluorescence | 0.6% of 360,000 active;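 active means inhibition above a per-plate cutoff, the plate's mean sample inhibition plus 3 SD, cut at about 24% in these data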;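 further: 0% = DMSO plus EC80 ATP and 100% = DMSO alone without ATP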
# CHRM1 agonist: human M1 muscarinic receptor agonism; P11229; CHO-K1 hM1, Fluo-8 calcium fluorescence, agonist mode; 0% DMSO, 100% acetylcholine EC100; activation, % at 3 µM; 0.33% of 360,000 active; AID 588814;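 active means activation above the run's mean compound activation plus 3 SD, cut at about 16% in these data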;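 further: peak over basal fluorescence ratio within a 140 s kinetic read after compound addition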
# CHO-K1 Ca ag: counter-screen for M1 agonists: effect in parental CHO-K1 cells | Fluo-8 calcium fluorescence; scaled to maximal ATP response, vehicle zero | activation, % at 3 µM | 0.48% of 360,000 active | AID 602248; in the data active means activation above about 15%;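 further: untransfected CHO-K1 host cells lacking M1 receptor as counterscreen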
# * marks the source's active call; other numbers are inactive results.
SMILES,M1 PAM parental,CHRM1 antagonist,M1 PAM,CHO-K1 Ca antag,CHRM1 agonist,CHO-K1 Ca ag
Cc1cc(-n2cccn2)ccc1CN1CCN(CC(C)C)C(CCO)C1 (centres undefined),16.1,47.7*,-24.0,-16.6,-7.1,1.2
COC(=O)C1=C(C)NC2=C(C(=O)CCC2)C1c1ccc(-c2ccsc2C(=O)OC)o1 (centres undefined),-17.1,5.8,-3.1,23.4,25.3*,4.4
CCCn1c(=O)c(C(=O)NNC(=O)c2ccccc2Cl)c(O)c2ccccc21,-0.9,10.2,-16.3,-12.4,30.3*,21.0*
O=[N+]([O-])c1cc([N+](=O)[O-])c(Oc2cccc3ccccc23)cc1NN1CCCCC1,3.4,-9.2,29.6*,-15.6,9.7,-0.1
Cc1cc(/C=C2/SC(=S)N(c3cccc(Cl)c3)C2=O)c(C)n1-c1cccnc1,2.6,27.0*,-17.0,22.7,5.2,9.4
CC1CCN(S(=O)(=O)c2ccc(C(=O)N3CCCC3C(=O)O)cc2)CC1 (centres undefined),10.5,-18.1,19.2,-17.7,0.9,-0.2
O=C(CCN1C(=O)/C(=C/c2ccccc2F)SC1=S)NCCc1ccc(O)cc1,11.7,32.0*,-12.2,10.4,3.3,15.9*
Cc1nc2nc(C)c(CCC(=O)NC(C)c3ccc4c(c3)OCCO4)c(C)n2n1 (centres undefined),5.5,68.0*,-10.1,-1.1,-5.6,0.5
COc1ccc(C(=O)CSc2nnc(CN3CCCCC3)n2-c2ccc(F)cc2)cc1,26.8,-3.5,4.5,-6.5,16.5*,20.4*
CC(=O)N1CCc2[nH]c3ccccc3c2C1,-3.6,3.9,8.8,14.5,-1.5,-1.0
O=C(c1cnc2ccc3ccccc3c2c1)c1cc(F)ccc1O,40.3*,0.0,3.1,-20.9,5.7,3.5
CC1(C2CCC3C4CCC5CC6(CCC5(C)C4C(=O)CC32C)OCCO6)OCCO1 (centres undefined),5.3,-23.8,24.9*,-8.7,-5.0,-0.1
CCCC(O)(c1ccc(Cl)cc1)C(CN1CCOCC1)c1ccccc1 (centres undefined),-0.2,60.9*,-21.4,0.0,-8.2,-0.3
COc1cc2c(cc1OC)C(C)N(C(=O)CCN1C(=O)C3C4C=CC(C4)C3C1=O)CC2 (centres undefined),5.4,-27.9,12.7,0.0,4.5,0.1
Cc1ccc(C(C(=O)NC2CCCCC2)N(Cc2ccccc2)C(=O)Cc2c[nH]c3ccccc23)o1 (centres undefined),18.8,7.8,-6.7,5.4,-5.9,19.1*
Cc1cc(Br)ccc1NC(=O)CNC(=O)Cc1ccc(S(=O)(=O)N2CCOCC2)s1,9.7,-3.6,4.4,-21.1,-6.0,2.5
Cc1ccc(C)c(NC(=S)/C(=C(\[O-])c2ccc(Cl)s2)[n+]2ccccc2)c1,17.3,23.0*,-11.3,-0.4,-6.3,6.8
O=C(Nc1cccc(Cl)c1N1CCOCC1)c1cccnc1Cl,7.6,-2.5,11.0,-0.7,4.4,21.9*
O=C(NCCCN1CCCC1=O)C1CCN(S(=O)(=O)c2ccc(Cl)cc2)CC1,-4.2,-4.6,6.3,-0.4,-5.0,0.2
Cc1nc(-c2ccccc2)sc1C(N)=O,22.1,-21.2,-0.4,-15.8,-3.2,0.3
O=C(CCC(=O)N1CCCCCC1)NCc1ccc(F)cc1,12.1,7.0,4.1,4.2,-0.4,0.7
CCOC(=O)c1cc(NC(=O)N2CCCCC2)c(C)nc1C,24.8,-4.3,5.0,-12.3,-2.8,0.7
CC(=O)NCc1ccc(S(=O)(=O)N2CCCN(C)CC2)cc1,-12.0,-2.6,6.4,-6.9,-4.2,1.0
CCCNC(=O)c1cc(C2CCCCN2C(=O)c2cc(OC)c(C)c(OC)c2)on1 (centres undefined),-10.2,-7.2,-5.0,24.6*,-1.7,3.5
COc1cccc(N(C(=O)c2cccs2)c2nc3ccccc3s2)c1,-8.5,1.7,1.8,26.3*,-1.9,-0.3
SMILES,M1 PAM parental,CHRM1 antagonist,M1 PAM,CHO-K1 Ca antag,CHRM1 agonist,CHO-K1 Ca ag
N/N=C/C(=N\Nc1ccc(Cl)cc1)C(=O)c1ccncc1,12.6,-14.9,4.7,-12.3,-1.6,0.2
CCO[C@H]1OC(C(=O)NCc2ccccc2)=C[C@@H](c2ccc(C(F)(F)F)cc2)[C@@H]1CCCO,-3.2,-3.3,3.2,4.2,-3.3,0.5
COc1ccc(NC(=O)CNc2cc(S(=O)(=O)N3CCOCC3)ccc2NCC2CCCO2)cc1 (centres undefined),12.0,-1.1,2.4,-14.1,-6.0,-0.3
O=C(CN1c2cccc3cccc(c23)S1(=O)=O)Nc1ccc(F)c(F)c1F,3.8,-10.4,2.0,-6.7,-0.2,1.4
CCn1c(SCCN2CCCCC2)nnc1-c1ccc(S(=O)(=O)N2CCOCC2)cc1,-1.6,93.0*,-19.9,-3.8,-4.0,0.0
CCCOC(=O)N[C@@H]1C(=O)N2C(C(=O)OCCC)=C(C)CS[C@H]12,10.7,3.9,3.2,-17.8,-5.0,0.5
O=C(C[C@H]1C/C=C\CC[C@H](Cc2ccc(F)cc2)C(=O)O[C@H](c2ccccc2)CNC1=O)N[C@H](CO)Cc1ccccc1,7.0,14.4,-6.9,7.1,-1.2,3.7
CNC(=O)C(=O)NCC1OCCN1S(=O)(=O)c1ccc(C)cc1 (centres undefined),-23.6,14.6,-5.2,3.6,-1.6,-0.5
Cc1cc(-c2ccc(C)c(S(=O)(=O)NCC3CCN(Cc4cccc(F)c4)CC3)c2)on1,-7.7,19.6,-15.2,0.7,-2.3,7.7
NC(=O)c1ccc[n+](CCC[n+]2cccc(C(N)=O)c2)c1,14.6,-6.5,8.3,-15.7,-3.0,0.2
Cc1nc(SCc2ccc(Cl)cc2)ncc1C(=O)O,0.7,2.3,-5.0,17.1,-0.5,21.3*
CCN(CC)CCNC(=O)c1ccc(NC(=O)Cc2ccccc2F)cc1,4.3,4.3,-9.3,2.6,-15.4,0.1
CCCCOc1ccc(Cc2n[nH]c(=S)n2N)cc1,11.7,-2.6,1.8,-5.9,-3.6,0.4
CN(Cc1ccccc1)C1CCNCC1,-9.4,5.8,-4.1,-4.7,-1.2,2.6
O=C(C[n+]1cccc(Br)c1)c1ccccc1,9.7,-9.0,14.1,0.3,-6.7,1.2
Cc1nc2ccccc2cc1OCc1ccc(Cl)cc1,8.3,21.6*,-12.2,14.6,-2.4,5.5
Cc1cccc(NC(=O)CSc2nc3ccccc3c3nc(CCc4c(C)n[nH]c4C)nn23)c1,6.8,50.7*,-13.5,20.4,-1.1,4.6
COC(=O)C(CC(=O)c1ccc(Br)cc1)n1nc(C)cc1C (centres undefined),-2.8,21.1,-20.0,-3.8,-7.7,0.7
